Shown are actives, neighbours in structure and some others; about 9.9% of the full set was active somewhere.
HPGD inh: HPGD (human) dehydrogenase inhibition; P15428; purified HPGD, NADH fluorescence kinetic, PGE2 substrate; Potency, µM, for inactives: top-dose activity change, negative = inhibition, usual class: inhibitors; 150,000 compounds, 4.3% hits; AID 894; active = well fitted inhibition curve with a large enough effect, not every such curve was filed as active; inconclusive = small, poorly fitted or top-dose-only effect, or another doubt; inactive = no such curve, though single readings can be large or run the other way
Target sequence (P15428 whole entry, looked up): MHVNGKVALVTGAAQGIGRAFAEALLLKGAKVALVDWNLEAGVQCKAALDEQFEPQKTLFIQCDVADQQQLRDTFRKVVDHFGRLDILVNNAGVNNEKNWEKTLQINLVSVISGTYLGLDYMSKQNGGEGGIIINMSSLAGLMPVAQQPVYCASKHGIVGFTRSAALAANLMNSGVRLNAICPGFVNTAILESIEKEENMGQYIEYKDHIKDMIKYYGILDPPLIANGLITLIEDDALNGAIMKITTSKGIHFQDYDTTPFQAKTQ
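NADH formation kinetics: reaction with 30 uM PGE2 and 1 mM NAD+ (final), 20 nM enzyme, Tris-HCl pH 8 with Tween 20, after 15 min compound preincubation at room temperature. Fluorescence change, last versus first of five reads.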
ALDH1A1 inh: blocks purified human ALDH1A1 activity. Potency, µM (top dose mostly 75.3 µM), without a hit: at the top dose activity, negative = inhibition, actives largely listed as inhibitors. AID 1030. Purified ALDH1A1, NADH fluorescence, propionaldehyde substrate. 220,000 compounds, 7.3% hits; active = well fitted inhibition curve with a large enough effect, not every such curve was filed as active; inconclusive = small, poorly fitted or top-dose-only effect, or another doubt; inactive = no such curve, though single readings can be large or run the other way;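 note: plate controls were no enzyme wells and a reference inhibitor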
Tau fluor cs: counter-screen for tau fibril formation inhibitors | Potency, µM (top dose mostly 57.7 µM), for inactives: at the top dose activity change, negative = decrease | 280,000 compounds, 0.93% hits | AID 1463 | tau K18 P301L Alexa594 fluorescence, heparin fibrillization; note: nearly all actives have a fitted effect of over 55% in size
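Human K18 P301L tau (15 uM unlabeled plus 0.24 uM Alexa 594-labeled, final) in 100 mM sodium acetate pH 7 was mixed with compound and 20 uM heparin and incubated 6 hr at 37 C.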
Tau fibril ThT: tau fibrillization inhibition (ThT binding); P10636; Potency, µM (doses to about 57.4 µM), without a hit: at the highest dose activity, negative = inhibition, hits mostly inhibitors; recombinant tau K18 P301L (four-repeat tau fragment), heparin-induced fibrillization, ThT fluorescence; 270,000 compounds, 2.1% hits; note: nearly all actives have a fitted effect of over 55% in size
Target sequence (P10636 561-689 P618L limits assumed): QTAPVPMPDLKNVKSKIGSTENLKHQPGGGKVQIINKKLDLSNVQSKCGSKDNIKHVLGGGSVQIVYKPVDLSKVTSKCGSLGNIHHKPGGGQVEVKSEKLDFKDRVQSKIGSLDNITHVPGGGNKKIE
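In this qHTS, human K18 P301L tau is incubated with compound and heparin for 6 hr at 37 C, and Thioflavin T fluorescence then reports fibril load.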
JMJD2E inh: JMJD2E (human) inhibition | JMJD2E catalytic domain, FDH-coupled NADH fluorescence (FDH is formaldehyde dehydrogenase) | Potency, µM (series often up to 57.1 µM), for the others: at the highest dose activity change, negative = inhibition, most hits filed as inhibitors | 230,000 compounds, 1.6% hits | AID 2147; active = well fitted inhibition curve with a large enough effect, not every such curve was filed as active; inconclusive = small, poorly fitted or top-dose-only effect, or another doubt; inactive = no such curve, though single readings can be large or run the other way;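 note: 0% = wells with enzyme and -100% = buffer wells without enzyme; nearly all actives have a fitted effect of over 50% in size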
Target sequence (B2RXH2 1-337 limits assumed): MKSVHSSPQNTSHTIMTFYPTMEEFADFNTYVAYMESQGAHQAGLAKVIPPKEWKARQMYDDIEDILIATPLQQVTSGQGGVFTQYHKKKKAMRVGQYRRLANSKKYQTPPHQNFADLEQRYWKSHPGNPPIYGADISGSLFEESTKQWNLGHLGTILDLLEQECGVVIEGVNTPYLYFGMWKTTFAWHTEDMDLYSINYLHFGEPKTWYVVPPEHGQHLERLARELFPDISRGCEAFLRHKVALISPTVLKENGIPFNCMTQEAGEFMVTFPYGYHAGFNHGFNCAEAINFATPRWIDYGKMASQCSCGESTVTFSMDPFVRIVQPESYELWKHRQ
Tau FP inhib: blocks human tau fibril formation measured by polarization; P10636; K18 P301L tau heparin fibrillization, Alexa594 FP, 6 h; Potency, µM (series often up to 57.7 µM), without a hit: at the highest dose activity, negative = inhibition, most hits filed as inhibitors; 280,000 compounds, 0.39% hits; note: nearly all actives have a fitted effect of over 55% in size
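Steps: dispense K18 P301L tau (15 uM plus 0.24 uM Alexa 594 tracer, final) in pH 7 sodium acetate; add compound; add heparin (20 uM final); incubate 6 hr, 37 C; add ThT (30 uM final); after 1 hr ambient, read FP.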
* hit, by the source's call; ? = inconclusive; nt = no result given; [ ] = remark or other dose. Unless noted, calls come from the whole dose curve; as a rule, active = well fitted curve in the direction sought with a large enough effect; inconclusive = small, poorly fitted or top-dose-only effect, or another doubt; inactive = no such curve, though single readings can be large; an effect the other way counts as inactive or inconclusive. Unless noted, % is set by controls: 0 for no effect and ±100 for the full control effect; potency is the fitted concentration of half-maximal effect.

SMILES | HPGD inh | ALDH1A1 inh | Tau fluor cs | Tau fibril ThT | JMJD2E inh | Tau FP inhib
CCn1c(SCC(=O)N/N=C/c2c[nH]c3ccccc23)nnc1-c1ccc(C(C)(C)C)cc1 | -6.8% | -11.6% | 17.8µM*[quencher] | ? | -17.1% | -3.9%
CCn1c2ccccc2c2cc(NC(=O)CSc3nnc(-c4cccc(OC)c4)n3N)ccc21 | -13.8% | -3.3% | 15.8µM*[quencher] | ? | -2.1% | 2.0%
COc1ccc(C(=O)CSC#N)cc1OC | nt | 1.26µM* | -9.1% | 15.8µM* | 11.2% | ?
CCOc1ccc(-n2c(=O)c3c(C)c(C)sc3n(Cc3c(F)cccc3Cl)c2=O)cc1 | nt | nt | -6.0% | -3.6% | nt | -3.4%
CCn1c(=O)c(=O)n(CC)c2cc(S(=O)(=O)Nc3cccc(OC)c3)ccc21 | -20.5% | 12.6µM* | -7.8% | -13.5% | 4.2% | -1.6%
O=C(Nc1ccc(Br)cc1)c1ccc(F)c(S(=O)(=O)N2CCc3ccccc32)c1 | nt | nt | ? | 11.0% | nt | ?
S=C(NCCN1CCOCC1)Nc1ccccc1Cl | -12.2% | -1.4% | 9.1% | 14.6% | -5.1% | -2.1%
CCCCC(NC(=O)c1ccccc1)C(=O)OCC(=O)N1c2ccccc2Sc2ccccc21 (stereo unspecified) | -16.0% | 39.8µM* | 6.2% | 8.8% | 3.7% | 1.6%
Cc1ccccc1N(C)C(=O)c1noc2c1COc1ccccc1-2 | nt | nt | -16.5% | 7.7% | nt | 3.9%
COc1ccc(/C=N/N2C(=O)CSC2=S)cc1 | -13.9% | ? | -12.6% | ? | -24.1% | -2.4%
Nc1nc(-c2ccco2)c(-c2ccco2)s1 | -6.5% | ? | ? | ? | -17.2% | -9.8%
CC(=O)OCC(=O)c1c[nH]c2ccccc12 | nt | -8.0% | -7.6% | -6.2% | -5.0% | -9.0%
COc1ccc(OCC(O)CNc2ccc(Br)cc2)cc1 (stereo unspecified) | ? | ? | 17.8µM*[quencher] | ? | 2.1% | 14.0%
CCCC(=O)Nc1ccc(C(=O)N2CCCC2)cc1 | 14.1µM* | 6.4% | -0.5% | -11.7% | 1.2% | -1.6%
CC1=NN(C(N)=S)C(=O)C1N=Nc1ccccc1 (stereo unspecified) | nt | 22.4µM* | -4.5% | ? | -12.8% | -1.0%
Brc1ccc(Oc2nsnc2N2CCOCC2)cc1 | -15.2% | 4.0% | -4.2% | 8.1% | -3.4% | 1.1%
CC(=O)/C=C\c1cn(-c2ncc(C(F)(F)F)cc2Cl)c2ccccc12 | 31.6µM* | -6.7% | -20.7% | ? | -5.8% | -3.1%
O=C(Nc1nnc(-c2ccco2)s1)c1ccccc1 | -25.1% | 25.1µM* | -5.6% | -9.6% | ? | -2.5%
CCN1C(=O)[C@H]2[C@@H]3[C@H](O)[C@H](O)CC(=O)[C@H]3CC[C@H]2C1=O | nt | 3.2%[13.5 µM] | -1.1%[11.6 µM] | -6.3%[11.5 µM] | nt | -2.6%[11.6 µM]
Fc1ccc(CNC(=S)NC2CCCCC2)cc1 | nt | 3.5% | -4.0% | 2.6% | 5.1% | -2.3%
C[C@@H]1/C=C\CC(=O)OC[C@H](C)C(=O)N[C@@H](Cc2ccccc2)C(=O)OC1 | nt | 6.6%[13.5 µM] | 0.0%[11.6 µM] | -1.1%[11.5 µM] | nt | ?
CCOC(=O)N1CCC(N2C(=O)c3ccccc3C2Nc2ccccc2)CC1 (stereo unspecified) | -1.4% | ? | -14.8% | -12.5% | 3.9% | 1.6%
CCN1/C(=C/C=C/C=C/c2sc3ccccc3[n+]2CC)Sc2ccccc21 | -27.7% | ? | 15.8µM*[quencher] | 3.98µM* | 22.4µM* | 17.8µM*
COC(=O)c1c(NC(=O)c2nc(SCc3cccc(C)c3)ncc2Cl)sc2c1CCCC2 | nt | nt | -0.7% | -0.8% | nt | -2.1%
COC(=O)C(NNc1ccccc1)(NC(=O)c1ccc(F)cc1)C(F)(F)F (stereo unspecified) | -13.7% | ? | -14.0% | ? | nt | ?
SMILES | HPGD inh | ALDH1A1 inh | Tau fluor cs | Tau fibril ThT | JMJD2E inh | Tau FP inhib
CCOc1ncccc1C(=O)OCC(=O)N1CCc2ccccc21 | nt | 7.94µM* | 0.2% | -2.3% | 5.8% | 2.3%
COc1ccc(NC(=O)CCCn2c(=O)c3sccc3n(Cc3ccccc3C)c2=O)cc1 | -15.3% | 3.98µM* | -19.4% | -7.4% | -8.6% | -1.0%
CC(C)C(NC(=S)Nc1ccccc1)C(=O)O (stereo unspecified) | 31.6µM* | 4.3% | 7.7% | 5.0% | 8.8% | 3.8%
COc1ccc(C2CC(c3c(-c4ccccc4)c4cc(Cl)ccc4[nH]c3=O)=NN2S(C)(=O)=O)cc1 (stereo unspecified) | -7.2% | 0.398µM* | -19.8% | -5.0% | -29.5% | ?
Cc1ccc(C2C3=C(CCCC3=O)Nc3[nH]c(=S)[nH]c(=O)c32)cc1 (stereo unspecified) | 10µM* | ? | -4.5% | -10.7% | ? | -3.2%
O=C(Nc1cnc2ccccn2c1=O)c1ccc(Cl)cc1 | -5.5% | 3.4% | 0.3% | ? | 5.3% | 7.8%
CCCN1C(=O)C(O)(C2COC(C)(C)CC2=O)c2ccccc21 (stereo unspecified) | nt | 0.355µM* | -7.6% | -7.7% | 11.7% | -6.1%
COc1ccc(Nc2ncc(C(=O)Nc3cccc(OC)c3)c3ccccc23)cc1 | nt | nt | 14.1µM*[quencher] | ? | nt | 6.8%
CCOc1ccc(-c2csc(NC(=O)c3cccc(N4C(=O)CCC4=O)c3)n2)cc1 | nt | nt | 2.8%[0.0958 µM] | nt | 27.4% | 5.2%[0.0958 µM]
CCC(=O)OCCNc1cc(Sc2nc3ccccc3[nH]2)c2nonc2c1[N+](=O)[O-] | 7.08µM* | -20.3% | ? | 8.91µM* | -4.8% | ?
N/C(=N\OC(=O)c1cccc2ccccc12)c1cccc([N+](=O)[O-])c1 | ? | 6.3% | -11.5% | -7.5% | -2.1% | -3.9%
CCN(C(=O)Cn1c(=O)n(-c2ccccc2)c(=O)c2ccc(C(=O)NCc3ccc4c(c3)OCO4)cc21)c1cccc(C)c1 | nt | nt | -20.4% | -12.2% | nt | -12.0%
CC1=CC(C)(C)NC(=S)N1c1cccc2cc(S(=O)(=O)O)ccc12 | nt | 28.2µM* | -28.8% | 31.6µM* | ? | ?
O=C(CSc1nnnn1Cc1ccccc1)c1ccccc1 | -5.0% | ? | -13.0% | -5.9% | 3.2% | -0.1%
Cc1c(NC(=O)c2ccc(N3CCC(C)CC3)c([N+](=O)[O-])c2)cccc1-c1nc2ccccc2o1 | nt | nt | -21.8% | ? | nt | -0.2%
CNC(=O)c1cccc(-n2c(C)nc3cccnc32)c1C | nt | nt | 5.9% | 9.9% | nt | -4.6%
COc1ccc(CC(=O)N2CC(C)CC(C)C2)cc1 (stereo unspecified) | 28.2µM* | ? | -3.1% | -2.1% | -10.4% | 3.3%
Cc1cccc(NS(=O)(=O)c2ccc3[nH]c4c(c3c2)CCCCCC4)c1 | nt | nt | 11.2µM*[quencher] | -0.4% | nt | 6.6%

High-throughput results as filed in PubChem.
